For 40 molecules, Potency and activity change, negative = cytotoxicity results are on record in PubChem BioAssay (Tox21).

Where “and” joins values, the source holds several entries; their conditions need not be identical. Equal values may be shown once. Inconclusive results are not listed. Where a call stands in place of a potency, no number is given. Calls of active or inactive are those of the source. The call rests on the fitted dose curve.
Potency means the concentration at half of the fitted maximal effect.

The nature of this assay: qHTS assay to identify small molecule agonists of the hypoxia (HIF-1) signaling pathway - cell viability counter screen (AID 1224844). Further: nearly all actives have a fitted effect of over 50% in size. The conditions noted are these: HRE-bla ME-180 viability, CellTiter-Glo luminescence, 17 h; series mostly up to 76.8 µM. The source says: National Center for Advancing Translational Sciences [NCATS]
NIH Chemical Genomics Center [NCGC]
U.S. Environmental Protection Agency [EPA]
National Institutes of Environmental Health Sciences [NIEHS]
National Toxicology Program [NTP]
U.S. Food and Drug Administration [FDA]
Hypoxia-inducible factor-1 (HIF-1) is the major hypoxia-regulated transcription factor that controls cellular responses to low oxygen concentration. HIF-1 is composed of two subunits: hypoxia responsive HIF-1-alpha and constitutively expressed HIF-1-beta, which is also known as aryl hydrocarbon receptor nuclear translocator. During hypoxic conditions, HIF-1-alpha heterodimerizes with HIF-1-beta and translocates into the nucleus where the HIF-1 complex binds to the hypoxia-response element (HRE) and activates expression of target genes such as VEGF (vascular endothelial growth factor). The HIF-1 pathway is essential to normal growth and development, and is involved in the pathophysiology of cancer, inflammation, and ischemia.
Using a beta-lactamase reporter-gene under control of the hypoxia response element, a cell-based assay [CellSensor(TM) HRE-bla ME-180 from Life Technologies, Carlsbad, CA] was used to measure hypoxia-induced signaling. Tox21 10K library compounds were measured for their ability to induce the reporter gene activity. The cytotoxicity of the Tox21 compound library against HRE-bla ME-180 cell line was tested in parallel by measuring cell viability using CellTiter-Glo assay (Promega, Madison, WI) in the same assay wells.
Tox21 Assay Protocol Summary:
HRE-bla ME-180 cells were dispensed at 2,000 cells per well in 6 uL of assay medium containing 0.5% dialyzed FBS into black wall/clear-bottom 1536-well plates using a Multidrop Combi (Thermo Scientific, Waltham, MA) dispenser. After the assay plates were incubated at 37C and 5% CO2 for 5 hrs, 23 nL of compounds dissolved in DMSO, positive controls or DMSO only was transferred to each well of the assay plate using a Pintool station (Kalypsys, San Diego, CA). The assay plates were incubated at 37C and 5% CO2 for 17 hrs. One uL of LiveBLAzerTM B/G FRET substrate (CCF4-AM) (Life Technologies) was added to each well using a Flying Reagent Dispenser (FRD, Aurora Discovery, San Diego, CA). After 2 hr incubation at room temperature, fluorescence intensity (405 nm excitation, 460 nm and 530 nm emissions) was measured using an Envision plate reader (PerkinElmer, Shelton, CT). For cytotoxicity, 4 ul/well of CellTiter-Glo reagent was added into the assay plates using an FRD. After 30 min incubation at room temperature, the luminescence intensity was measured using a ViewLux plate reader (PerkinElmer).
A general note: In qHTS, concentration-response curves come from the screen itself.
Regarding `CCC(N)(CO)CO`, the Potency result is “inactive”.

Regarding `COC(=O)C1=C(C)NC(C)=C(C(=O)OCC(C)C)C1c1ccccc1[N+](=O)[O-]` (stereo not given), the Potency was 49 µM (active). For the molecule `COc1cc(-c2ccc(N=C=O)c(OC)c2)ccc1N=C=O`, the Potency result was “inactive”. The same measure, in the same setting: as for `CCCCCOc1ccccc1/C(=C\SC)n1ccnc1`, the figure is 21.3 µM (active); as for `Nc1cc(C(F)(F)F)ccc1S`, “inactive”; as for `O=c1[nH]sc2ccccc12`, 21.9 µM (active). Turning to `CCCC(c1cc(C(C)(C)C)c(O)cc1C)c1cc(C(C)(C)C)c(O)cc1C`, the Potency was 9.89 µM (active). Still for that read-out and setting: as for `OCc1c[nH]c2ccccc12`, the entry is “inactive”; as for `C=CC(=O)OCC(CO)(COC(=O)C=C)COC(=O)C=C`, 4.38 µM (active) and 17.4 µM (active).

On to `c1ccc(CSCc2ccccc2)cc1`, for which the Potency result was “inactive”.

Take `O=CC=C(c1ccccc1)c1ccccc1`: the Potency entry was “inactive”. With `OCCN1CCN(CC/C=C2/c3ccccc3Sc3ccc(C(F)(F)F)cc32)CC1`, the Potency was 21.3 µM (active). The same measure, in the same setting: next, `CCCCCCCCCCCCCCCC[N+](C)(C)CCN(Cc1ccc(OC)cc1)c1ncccn1`: 21.3 µM (active). As to `COc1cc(-c2nc(NC(=O)c3cc4cc(C)cc(C)c4n3CC(=O)O)sc2CCC2CCCCC2)c(OC)cc1Cl`, the Potency was 25.2 µM (active).

In the case of `O=C1C=CC(=O)N1`, the Potency is 11.3 µM (active).

As to `Cc1onc(-c2c(Cl)cccc2Cl)c1C(=O)N[C@@H]1C(=O)N2[C@@H]1SC(C)(C)[C@@H]2C(=O)O`, the Potency result was “inactive”.

As to `C1CCCC1`, the Potency entry was “inactive”. As to `CCN(CCC#N)c1ccc(N=Nc2c(Cl)cc([N+](=O)[O-])cc2Cl)cc1`, the Potency entry was “inactive”. Still for that read-out and setting: as for `Nc1ccc2cc(S(=O)(=O)O)cc(O)c2c1N=Nc1ccccc1C(F)(F)F`, the entry is “inactive”. For `CCCCCCCC/C=C\CCCCCCCCOCCO`, the Potency was 28.4 µM (active). Turning to `O=C(OC[C@H]1O[C@@H](OC(=O)c2cc(O)c(O)c(OC(=O)c3cc(O)c(O)c(O)c3)c2)[C@H](OC(=O)c2cc(O)c(O)c(OC(=O)c3cc(O)c(O)c(O)c3)c2)[C@@H](OC(=O)c2cc(O)c(O)c(OC(=O)c3cc(O)c(O)c(O)c3)c2)[C@@H]1OC(=O)c1cc(O)c(O)c(OC(=O)c2cc(O)c(O)c(O)c2)c1)c1cc(O)c(O)c(OC(=O)c2cc(O)c(O)c(O)c2)c1`, the activity change, negative = cytotoxicity was -0.825% [at 15.8 µM] (inactive).

Regarding `CC/C(=C(\c1ccc(O)cc1)c1ccc(OCCN(C)C)cc1)c1ccccc1`, the Potency was 55.1 µM (active). For `CN(C)CCCOC1(Cc2ccccc2)CCCCCC1`, the Potency result is “inactive”. Turning to `CCc1oc2ccccc2c1C(=O)c1cc(Br)c(O)c(Br)c1`, the Potency entry was “inactive”.

As to `CC(C)c1ccc2c(c1)CC[C@H]1[C@](C)(CN)CCC[C@]21C`, the Potency was 49 µM (active). Same read-out and setting: next, `CNC(=O)c1ccccc1`: “inactive”. With `C[n+]1ccn(Cc2ccccc2)c1`, the Potency result is “inactive”.

In the case of `CC(C)(C)C1CCC(CC2=C(O)c3ccccc3C(=O)C2=O)CC1` (stereo not given), the Potency entry was “inactive”.

Regarding `Clc1ccc(C(Cn2ccnc2)OCc2ccc(Sc3ccccc3)cc2)c(Cl)c1` (stereo not given), the Potency entry was “inactive”. The same measure, in the same setting: next, `Nc1ccc(N)c2ccccc12`: 24.5 µM (active). Consider `COc1cccc(N)c1`, for which the Potency result is “inactive”. On the same count and under the same terms, next, `O=C(Oc1ccccc1)c1ccccc1C(=O)Oc1ccccc1`: “inactive”; `O=c1[nH]cnc2nc[nH]c12`: “inactive”; `CCc1cc(Cc2cc(CC)cc(C(C)(C)C)c2O)c(O)c(C(C)(C)C)c1`: 11 µM (active). As to `CSc1ccc(/C=C2/C(C)=C(CC(=O)O)c3cc(F)ccc32)cc1`, the Potency was 10.7 µM (active). For `COc1c(C)c2c(c(O)c1C/C=C(\C)CCC(=O)O)C(=O)OC2`, the Potency was 0.151 µM (active).

As to `O=C1CCCc2c1cc1ccc3cccc4ccc2c1c34`, the Potency is 44.2 µM (active).

In the case of `C[C@@H](NCCCc1cccc(C(F)(F)F)c1)c1cccc2ccccc12`, the Potency was 23.9 µM (active).

Consider `CCOC(=O)/C=C(C)/C=C/C=C(C)/C=C/c1c(C)cc(OC)c(C)c1C`, for which the Potency entry was “inactive”.

As to `CCCCCCCCOC(=O)c1ccc(O)cc1`, the Potency was 48.8 µM (active).
